Results filed as inconclusive are left out. A call without a number means that no potency is given here. Active and inactive are the calls of the source. Calls follow the shape of the dose curve; as a rule, active = well fitted curve in the direction sought with a large enough effect; inconclusive = small, poorly fitted or top-dose-only effect, or another doubt; inactive = no such curve, though single readings can be large; an effect the other way counts as inactive or inconclusive.
How the values were obtained:
[1] = qHTS of pediatric cancer cell lines to identify multiple opportunities for drug repurposing: Primary screen for A673 cells (AID 1347092); also: nearly all actives have a fitted effect of over 45% in size; also: potency is read from the fitted curve at half-maximal effect
Procedure, shortened: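 Luminescence from CellTiter-Glo, taken after 15 min at room temperature, served as the proxy for metabolically active cells following 48 h treatment. Both potency and efficacy were taken from curves fitted to the titration data.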

[2] = qHTS of pediatric cancer cell lines to identify multiple opportunities for drug repurposing: Primary screen for SK-N-MC cells (AID 1347093); also: potency is read from the fitted curve at half-maximal effect
Procedure, shortened: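 Metabolically active cells were quantified by ATP-dependent luminescence (CellTiter-Glo, 15 min at room temperature) following 48 h treatment. Cells had been plated at 500-1,000 per well and settled for 5 h beforehand.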

[3] = qHTS of pediatric cancer cell lines to identify multiple opportunities for drug repurposing: Primary screen for BT-37 cells (AID 1347094); also: potency is read from the fitted curve at half-maximal effect
Procedure, shortened: (§1)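 Cells plated at 500-1,000/well in growth medium, compounds added after 5 h. MIPE tested at 11 points (from 0.78 nM), NPC at 8 points (from 0.59 nM). CellTiter-Glo luminescence after 48 h; concentration-response curves from primary screen.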

[4] = qHTS of pediatric cancer cell lines to identify multiple opportunities for drug repurposing: Primary screen for NB-EBc1 cells (AID 1347095); also: potency is read from the fitted curve at half-maximal effect
Procedure, shortened: as §1

[5] = qHTS of pediatric cancer cell lines to identify multiple opportunities for drug repurposing: Primary screen for U-2 OS cells (AID 1347096); also: nearly all actives have a fitted effect of over 50% in size; also: potency is read from the fitted curve at half-maximal effect
Procedure, shortened: (§2)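 Cells (500-1,000/well) rested 5 h, then received compounds for 48 h; metabolically active cells were measured by CellTiter-Glo luminescence. Final concentrations spanned up to 46 µM (MIPE, 11-point) or 0.59 nM-46 µM (NPC, 8-point) in primary screens, 11-point in follow-ups.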

[6] = qHTS of pediatric cancer cell lines to identify multiple opportunities for drug repurposing: Primary screen for Saos-2 cells (AID 1347097); also: nearly all actives have a fitted effect of over 40% in size; also: potency is read from the fitted curve at half-maximal effect
Procedure, shortened: as §1

[7] = qHTS of pediatric cancer cell lines to identify multiple opportunities for drug repurposing: Primary screen for NB1643 cells (AID 1347099); also: nearly all actives have a fitted effect of over 50% in size; also: potency is read from the fitted curve at half-maximal effect
Procedure, shortened: as §1

[8] = qHTS of pediatric cancer cell lines to identify multiple opportunities for drug repurposing: Primary screen for BT-12 cells (AID 1347101); also: nearly all actives have a fitted effect of over 25% in size; also: potency is read from the fitted curve at half-maximal effect
Procedure, shortened: as §2

[9] = qHTS of pediatric cancer cell lines to identify multiple opportunities for drug repurposing: Primary screen for Rh18 cells (AID 1347102); also: nearly all actives have a fitted effect of over 65% in size; also: potency is read from the fitted curve at half-maximal effect
Procedure, shortened: as §2

[10] = qHTS of pediatric cancer cell lines to identify multiple opportunities for drug repurposing: Primary screen for OHS-50 cells (AID 1347103); also: nearly all actives have a fitted effect of over 40% in size; also: potency is read from the fitted curve at half-maximal effect
Procedure, shortened: as §2

[11] = qHTS of pediatric cancer cell lines to identify multiple opportunities for drug repurposing: Primary screen for RD cells (AID 1347104); also: nearly all actives have a fitted effect of over 55% in size; also: potency is read from the fitted curve at half-maximal effect
Procedure, shortened: as §1

[12] = qHTS of pediatric cancer cell lines to identify multiple opportunities for drug repurposing: Primary screen for MG 63 (6-TG R) cells (AID 1347105); also: nearly all actives have a fitted effect of over 50% in size; also: potency is read from the fitted curve at half-maximal effect
Procedure, shortened: as §1

[13] = qHTS of pediatric cancer cell lines to identify multiple opportunities for drug repurposing: Primary screen for control Hh wild type fibroblast cells (AID 1347106);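 also: series mostly up to about 46 µM; a drop in luminescence marks cytotoxicity and a rise apparent proliferation; nearly all actives have a fitted effect of over 55% in size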
Procedure, shortened: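 Viability after 48 h compound treatment at 37C, 500-1,000 cells/well, read as ATP luminescence with CellTiter-Glo. Primary screens used 11-point (MIPE, 0.78 nM-46 µM) or 8-point (NPC, 0.59 nM-46 µM) final concentrations; follow-up screens used 11-point dilutions.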

[14] = qHTS of pediatric cancer cell lines to identify multiple opportunities for drug repurposing: Primary screen for Rh30 cells (AID 1347107); also: nearly all actives have a fitted effect of over 75% in size; also: potency is read from the fitted curve at half-maximal effect
Procedure, shortened: as §2

[15] = qHTS of pediatric cancer cell lines to identify multiple opportunities for drug repurposing: Primary screen for Rh41 cells (AID 1347108); also: nearly all actives have a fitted effect of over 70% in size; also: potency is read from the fitted curve at half-maximal effect
Procedure, shortened: as §1

[16] = qHTS of pediatric cancer cell lines to identify multiple opportunities for drug repurposing: Primary screen for SK-N-SH cells (AID 1347098); also: nearly all actives have a fitted effect of over 65% in size; also: potency is read from the fitted curve at half-maximal effect
Procedure, shortened: as §2

[17] = qHTS of pediatric cancer cell lines to identify multiple opportunities for drug repurposing: Primary screen for LAN-5 cells (AID 1347100); also: potency is read from the fitted curve at half-maximal effect
Procedure, shortened: as §2

[18] = qHTS of pediatric cancer cell lines to identify multiple opportunities for drug repurposing: Confirmatory screen for NB1643 cells (AID 1347109); also: potency is read from the fitted curve at half-maximal effect; nearly all actives have a fitted effect of over 45% in size
Procedure, shortened: as §2

[19] = qHTS of pediatric cancer cell lines to identify multiple opportunities for drug repurposing: Confirmatory screen for A673 cells (AID 1347110);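 also: cells exposed to compound for 48 h before the viability read; nearly all actives have a fitted effect of over 65% in size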; also: potency is read from the fitted curve at half-maximal effect
Procedure, shortened: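 qHTS titration format: primary MIPE 0.78 nM-46 µM (11 pts), NPC 0.59 nM-46 µM; confirmation 11 pts. 48 h, CTG luminescence.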

[20] = qHTS of pediatric cancer cell lines to identify multiple opportunities for drug repurposing: Confirmatory screen for SK-N-MC cells (AID 1347111);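 also: potency is read from the fitted curve at half-maximal effect; cells exposed to compound for 48 h before the readout; nearly all actives have a fitted effect of over 70% in size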
Procedure, shortened: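 Seed 500-1,000 cells/well; rest 5 h at 37 degrees C. Pin-transfer compounds, 11-point titration. Incubate 48 h. Add CellTiter-Glo, 15 min RT, read luminescence.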

| Structure (SMILES) | Potency [1] | Potency [2] | Potency [3] | Potency [4] | Potency [5] | Potency [6] | Potency [7] | Potency [8] | Potency [9] | Potency [10] | Potency [11] | Potency [12] | Potency [13] | Potency [14] | Potency [15] | Potency [16] | Potency [17] | Potency [18] | Potency [19] | Potency [20] |
| --- | --- | --- | --- | --- | --- | --- | --- | --- | --- | --- | --- | --- | --- | --- | --- | --- | --- | --- | --- | --- |
| CC(C)(C)c1ccc(C(O)CCCN2CCC(C(O)(c3ccccc3)c3ccccc3)CC2)cc1 (stereo unspecified) | inactive | inactive | inactive | inactive | inactive | inactive | inactive | inactive | inactive | inactive | inactive | inactive | inactive | inactive | inactive |  |  |  |  |  |
| CCN(CC)CCNC(=O)c1ccc(N)cc1 | inactive | inactive | inactive | inactive | inactive |  | inactive | inactive | inactive | inactive | inactive |  | inactive | inactive | inactive | inactive |  |  |  |  |
| O=C1C[C@@H](c2ccc(O)cc2)Oc2cc(O)cc(O)c21 | inactive | inactive | inactive | inactive | inactive |  | inactive |  | inactive | inactive | inactive | inactive | inactive | inactive | inactive | inactive | inactive |  |  |  |
| Cc1nnc(C(C)C)n1C1C[C@H]2CC[C@@H](C1)N2CC[C@H](NC(=O)C1CCC(F)(F)CC1)c1ccccc1 (stereo partly specified) | 14.8 µM (active) | 4.18 µM (active) | inactive | inactive | inactive | inactive | 18.7 µM (active) |  | inactive | inactive |  | inactive | inactive | inactive | inactive |  | inactive | 7.37 µM (active) | inactive | 7.37 µM (active) |
| Nc1nc(F)nc2c1ncn2[C@@H]1O[C@H](COP(=O)(O)O)[C@@H](O)[C@H]1O | 14.8 µM (active) | 0.264 µM (active) | 15.3 µM (active) | 935 nM (active) | inactive | 743 nM (active) | 16.6 µM (active) |  | inactive | 485 nM (active) |  | 0.469 µM (active) |  |  | inactive |  |  |  |  |  |
| Cc1cccc(C)c1OCC(C)N (stereo unspecified) | inactive | inactive | inactive | inactive | inactive |  | inactive | inactive |  | inactive | inactive |  | inactive | inactive | inactive | inactive |  |  |  |  |
| O=c1ccn([C@@H]2O[C@H](CO)[C@H](O)[C@H]2O)c(=O)[nH]1 | inactive | inactive | inactive | inactive | inactive | inactive |  | inactive | inactive | inactive | inactive |  | inactive | inactive | inactive |  | inactive |  |  |  |
| NS(=O)(=O)c1cccc2c1C(=O)c1cccc(O)c1C2=O | 0.372 µM (active) | 0.935 µM (active) | 0.432 µM (active) | 833 nM (active) | 590 nM (active) |  | 1.05 µM (active) | 273 nM (active) | 743 nM (active) | 769 nM (active) | 526 nM (active) | 2.35 µM (active) |  | 2.35 µM (active) | 935 nM (active) | 30.4 µM (active) | 1.05 µM (active) | 2.93 µM (active) | 2.33 µM (active) | 2.93 µM (active) |
| Cc1ccc(C(=O)Nc2cccc(C(F)(F)F)c2)cc1Nc1nc(-c2cccnc2)nc2c1cnn2C | 9.35 µM (active) | 9.35 µM (active) | 24.3 µM (active) | 8330 nM (active) | inactive |  | 7.43 µM (active) |  |  | 21700 nM (active) | 14800 nM (active) | 18.7 µM (active) | inactive | 18.7 µM (active) | 18700 nM (active) | inactive | 13.2 µM (active) |  |  |  |
| O=C(NCCN1CCOCC1)c1ccc(Cl)cc1 | inactive | inactive | inactive | inactive | inactive | inactive | inactive |  | inactive |  | inactive | inactive | inactive | inactive | inactive |  | inactive |  |  |  |
| O=C(O)c1cc(-c2ccccc2)nc2ccccc12 | inactive | 49.1 µM (active) | inactive | inactive | inactive |  | inactive | inactive |  |  | inactive |  | inactive | inactive | inactive | inactive | inactive |  |  |  |
| CC(=O)O[C@]1(C(C)=O)CC[C@@H]2[C@@H]3C[C@H](C)C4=CC(=O)CC[C@]4(C)[C@H]3CC[C@@]21C | 18.7 µM (active) | 18.7 µM (active) | inactive | inactive | inactive |  | 20.9 µM (active) | 24300 nM (active) |  | 24300 nM (active) |  |  | inactive |  |  | 24.1 µM (active) |  |  |  |  |
| CNC(=O)c1ccc2cc(C3(O)CCn4cncc43)ccc2c1 (stereo unspecified) | inactive | inactive | inactive | inactive | inactive |  | inactive | inactive |  |  | inactive | inactive | inactive | inactive | inactive | inactive |  |  |  |  |
| CC(C)n1nc(-c2ccc3oc(N)nc3c2)c2c(N)ncnc21 | 0.0037 µM (active) | 0.001 µM (active) | 0.0043 µM (active) | 13.2 nM (active) | 148 nM (active) | 935 nM (active) |  | 306 nM (active) | 235 nM (active) | 1.2 nM (active) | 29.6 nM (active) |  |  | 11.8 µM (active) | 23.5 nM (active) |  | 18.7 µM (active) |  | 0.147 µM (active) | 0.0737 µM (active) |

From PubChem BioAssay (NCATS)
